Results reported in PubChem BioAssay AID720566 (Broad Institute, 2013).
Measured potencies and affinities stand elsewhere. Activity calls are given as the source filed them.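 How the source made its calls: active means in all runs, an absorbance decrease of 25% or more of the average positive control decrease; inconclusive means runs conflict, with both active and inactive results; inactive means all runs inactive, opposite-direction effects included.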

Biological target: Protein disulfide-isomerase A6 (Homo sapiens) (UniProt Q15084)
Experiment: reduced insulin turbidity driven by ERp5 (PDIA6) – biochemical, absorbance 650 nm, cherry-picked samples, dose response (AID 720566);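 further: negative values mean less insulin aggregation so ERp5 inhibition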
Conditions: Recombinant ERp5 insulin aggregation; series mostly up to 35 µM; activity change, negative = inhibition: at the top concentration

Sequence of Protein disulfide-isomerase A6 (Homo sapiens) (Q15084 whole entry, looked up): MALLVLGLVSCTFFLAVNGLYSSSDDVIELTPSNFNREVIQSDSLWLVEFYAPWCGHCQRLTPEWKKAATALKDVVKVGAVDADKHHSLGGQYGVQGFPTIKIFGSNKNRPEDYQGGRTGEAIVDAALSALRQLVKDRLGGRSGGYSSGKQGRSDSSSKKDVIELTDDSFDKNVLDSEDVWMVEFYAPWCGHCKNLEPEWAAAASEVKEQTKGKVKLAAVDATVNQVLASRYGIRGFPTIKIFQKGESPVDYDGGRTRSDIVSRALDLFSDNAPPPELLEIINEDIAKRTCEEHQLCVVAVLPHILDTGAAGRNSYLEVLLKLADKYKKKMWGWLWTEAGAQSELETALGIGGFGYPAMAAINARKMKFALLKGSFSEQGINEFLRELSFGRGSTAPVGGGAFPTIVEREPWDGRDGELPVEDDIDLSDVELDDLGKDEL

Activity change, negative = inhibition, inactive:
Cc1ccc(NC(=O)COc2ccccc2)c(NC(=O)c2ccco2)c1 2.38%
CCCNC(=O)C[C@@H]1C[C@H]2c3cc(NC(=O)CC4CC4)ccc3O[C@H]2[C@H](CO)O1 3.18%
C[C@H]1CN([C@@H](C)CO)C(=O)Cc2cc(NC(=O)c3ccncc3)ccc2O[C@H]1CN(C)S(=O)(=O)c1cn(C)cn1 2.8%
CCCNC(=O)C[C@@H]1C[C@@H]2c3cc(NS(C)(=O)=O)ccc3O[C@@H]2[C@H](CO)O1 1.83%
COc1ccccc1CN(C)c1ccc(S(=O)(=O)N2CCN(C)CC2)cn1 -5.32%
CN(CC(=O)Nc1ccc(F)cc1)CC(=O)NC1CCCCC1 9.17%
COCC(=O)N1CC2(C1)CN(Cc1ccccc1F)[C@H](CO)c1[nH]c3cc(OC)ccc3c12 -8.2%
CC(C)NC(=O)N(C)C[C@@H]1Oc2ncc(-c3cc4ccccc4o3)cc2C(=O)N([C@H](C)CO)C[C@@H]1C 4.66%
Cc1noc(C)c1NC(=O)N(C)C[C@H]1Oc2c(NS(=O)(=O)c3ccc(Cl)cc3)cccc2C(=O)N([C@@H](C)CO)C[C@@H]1C -1.25% [at 30 µM]
COc1ccc2c3c(n(C)c2c1)[C@H](CO)N(S(C)(=O)=O)CC31CCN(CC2CCCC2)CC1 2.99%
O=C(N/N=C1\CCCc2ccccc21)c1ccccc1Cl -19.1%
COc1ccc2c3c([nH]c2c1)[C@H](CO)N(C(=O)CN(C)C)CC31CCN(CC2CCCC2)CC1 0.289%
Cc1noc(C)c1S(=O)(=O)Nc1cccc2c1O[C@H](CN(C)C(=O)Nc1ccc(C(F)(F)F)cc1)[C@H](C)CN([C@@H](C)CO)C2=O 3.91%
Cc1ccc2nc(-c3cccc(Br)c3)c(Cc3cccc(Cl)c3)n2c1 -4.19%
COc1ccc(NC(=O)N(C)C[C@@H]2Oc3ccc(NC(=O)Nc4ccc(F)cc4)cc3CC(=O)N([C@@H](C)CO)C[C@@H]2C)cc1 -9.35%
COCC(=O)N(C)C[C@@H]1Oc2cc(C#CC(C)(C)O)ccc2S(=O)(=O)N([C@H](C)CO)C[C@@H]1C -2.42%
O=C(CN1C(=O)NC2(CCCC2)C1=O)Nc1cc(C(F)(F)F)ccc1N1CCCCC1 13.5%
O=C(C[C@H]1C[C@@H]2c3cc(NC(=O)CC4CC4)ccc3O[C@@H]2[C@@H](CO)O1)NCc1ccc(-c2ccccc2)cc1 -3.76%
C[C@@H]1CCCCO[C@@H](CN(C)C(=O)CCC(F)(F)F)[C@@H](C)CN([C@@H](C)CO)C(=O)c2cc(NS(=O)(=O)c3ccc(Cl)cc3)ccc2O1 6.89% [at 30 µM]
CN1C(=O)c2cc(NC(=O)C3CCCCC3)ccc2OC[C@@H]2O[C@@H](CC(=O)NC3CCCC3)CC[C@H]21 2.02%
O=C(C[C@H]1C[C@H]2c3cc(NC(=O)CC4CC4)ccc3O[C@H]2[C@@H](CO)O1)NCc1ccc(-c2ccccc2)cc1 -10.3% [at 30 µM]
COc1ccccc1S(=O)(=O)N1C[C@H](O)COC[C@H]2O[C@@H](CC(=O)O)CC[C@@H]21 1.3%
COc1ccc(Cc2nnc(SCC(=O)NC3(C#N)CCCCC3)n2N)cc1 3.28%
C[C@H]1CN([C@@H](C)CO)C(=O)CCCn2cc(nn2)CO[C@@H]1CN(C)Cc1cccc(C(F)(F)F)c1 1.68%
O=C(c1cccc(F)c1)N1CCCCN2[C@H](C1)[C@H](c1ccc(-c3ccccc3)cc1)[C@@H]2CO 10.4%
COCC(=O)N(C)C[C@H]1Oc2cc(C#CC(C)(C)O)ccc2S(=O)(=O)N([C@@H](C)CO)C[C@H]1C -2.23%
C[C@@H]1CN([C@@H](C)CO)C(=O)c2cc(NC(=O)Nc3ccc4c(c3)OCO4)ccc2O[C@@H]1CN(C)Cc1ccc(C(=O)O)cc1 -9.55%
Cc1cccc(S(=O)(=O)N(C)C[C@H]2OCc3cnnn3CCCC(=O)N([C@@H](C)CO)C[C@H]2C)c1 4.42%
COc1ccc2c3c([nH]c2c1)[C@@H](CO)N(C(=O)C1CCCC1)CC31CCN(C(=O)NC(C)C)CC1 4.34%
CC(=O)Nc1ccc2c(c1)C(=O)N(C)[C@H]1CC[C@@H](CC(=O)NCC3CC3)O[C@H]1CO2 -4.92%
C[C@@H]1CN([C@H](C)CO)C(=O)c2cccc(NS(=O)(=O)c3ccc(Cl)cc3)c2O[C@@H]1CN(C)Cc1ccc(C(F)(F)F)cc1 -7.04%
C[C@H](O)C#Cc1cnc2c(c1)C(=O)N([C@@H](C)CO)C[C@H](C)[C@H](CN(C)CC1CCCCC1)O2 -10.5%
C[C@@H]1CN([C@H](C)CO)C(=O)Cc2cc(NC(=O)Nc3cccc4ccccc34)ccc2O[C@@H]1CN(C)C(=O)Nc1cccc2ccccc12 11.3%
COc1ccc(S(=O)(=O)Nc2ccc3c(c2)CC(=O)N([C@H](C)CO)C[C@H](C)[C@H](CN(C)C(=O)Nc2ccccc2)O3)cc1 -10.3%
